# Bioassay records deposited in PubChem BioAssay by National Center for Advancing Translational Sciences (NCATS).
# Sampled rows, rich in hits. Any-hit rate of the full collection: about 11%.
# PLK1 PBD block = qHTS for Inhibitors of PLK1-PDB (polo-like kinase 1 - polo-box domain): Primary Screen | actives 2.8% (n = 360,000) | AID 720504, 2013 | Serine/threonine-protein kinase PLK1 (Homo sapiens), P53350 | Potency, µM, for the others: max response, negative = inhibition, actives largely listed as inhibitors | Plk1 PBD binding of FITC phosphopeptide, fluorescence polarization; note: series mostly up to about 57 µM; % is set by controls: 0 for no effect and ±100 for the full control effect; nearly all actives have a fitted effect of over 65% in size
# BAZ2B block = qHTS Assay for Inhibitors of BAZ2B | Potency, µM (titrated, usually from 114 µM), for the others: at the highest dose activity change, negative = inhibition, hits mostly inhibitors | actives 4.4% (n = 360,000) | AlphaScreen BAZ2B-H3K14Ac peptide displacement; note: % is set by controls: 0 for no effect and ±100 for the full control effect; nearly all actives have a fitted effect of over 60% in size
#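 Complex of BAZ2B and biotin-H3K14Ac (50 nM apiece) forms over 30 min at RT, then faces library compounds up to 110 uM for another 30 min; AlphaScreen beads added, 20 min dark incubation, luminescence read.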
# HP1b binding inh = HTS for Inhibitors of HP1-beta Chromodomain Interactions with Methylated Histone Tails | actives 0.56% (n = 390,000) | AlphaScreen HP1-beta / biotin-H3K9me3 peptide binding | Potency, µM (top dose mostly 114 µM), for the others: at the top dose activity change, negative = inhibition, most hits filed as inhibitors | Chromobox protein homolog 1 (Homo sapiens), P83916 | AID 540317, 2011; note: nearly all actives have a fitted effect of over 70% in size
#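 AlphaScreen: HP1-beta (50 nM) preformed 30 min with biotin-H3(1-18)K9me3 peptide (50 nM) in PBS pH 7.4, 0.01% Tween-20. Compound added for 30 min at RT, then streptavidin donor/nickel chelate acceptor beads (10 ug/mL) for 30 min.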
# VDR inhibitor = Inhibitors of the vitamin D receptor (VDR): qHTS | Vitamin D3 receptor (Homo sapiens), P11473 | Potency, µM, without a hit: max response, negative = inhibition, hits mostly inhibitors | actives 0.93% (n = 400,000) | VDR-SRC2-3 peptide fluorescence polarization, 2 h; note: % is set by controls: 0 for no effect and ±100 for the full control effect
# Target sequence (P11473 whole entry, looked up): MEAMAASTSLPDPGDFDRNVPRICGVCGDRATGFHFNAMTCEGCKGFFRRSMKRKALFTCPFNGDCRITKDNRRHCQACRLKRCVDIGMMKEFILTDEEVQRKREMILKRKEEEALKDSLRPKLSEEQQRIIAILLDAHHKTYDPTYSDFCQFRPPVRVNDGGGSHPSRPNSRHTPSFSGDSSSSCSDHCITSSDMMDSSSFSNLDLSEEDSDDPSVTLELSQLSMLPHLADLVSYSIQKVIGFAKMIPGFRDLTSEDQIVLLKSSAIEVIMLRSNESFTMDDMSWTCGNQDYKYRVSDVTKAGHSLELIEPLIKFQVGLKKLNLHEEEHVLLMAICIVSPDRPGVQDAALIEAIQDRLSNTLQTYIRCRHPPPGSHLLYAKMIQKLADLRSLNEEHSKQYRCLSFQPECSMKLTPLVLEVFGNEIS
#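 Fluorescence polarization assay measuring small-molecule disruption of VDR binding to the coregulator peptide SRC2-3. Compounds were pin-transferred (23 nl) into the reagent mix and incubated 2 h at room temperature before reading.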
# JMJD2A Tudor = qHTS Assay for Inhibitors of JMJD2A-Tudor Domain. actives 4.4% (n = 390,000). Lysine-specific demethylase 4A (Homo sapiens), O75164. AlphaScreen JMJD2A-Tudor / H3K4me3 peptide binding. Potency, µM (doses to about 114 µM), inactives show top-dose activity change, negative = inhibition, actives largely listed as inhibitors; note: % is set by controls: 0 for no effect and ±100 for the full control effect; nearly all actives have a fitted effect of over 50% in size
# G9a inh = qHTS Assay for Inhibitors of Histone Lysine Methyltransferase G9a. Histone-lysine N-methyltransferase EHMT2 (Homo sapiens), Q96KQ7. G9a H3K9 monomethylation, AlphaScreen, 2 h. Potency, µM (doses to about 102 µM), for inactives: at the top dose activity, negative = inhibition, hits mostly inhibitors. actives 8.8% (n = 350,000); note: % is set by controls: 0 for no effect and ±100 for the full control effect; nearly all actives have a fitted effect of over 75% in size
#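 AlphaScreen detection with an anti-monomethyl H3K9 antibody quantified product after a 2 h room-temperature reaction containing 500 nM biotinylated H3K9 peptide, 20 µM SAM and 20 nM enzyme, which had been preincubated 15 min with compound.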
# The depositor's hits bear a star; ? = inconclusive; nt = no result shown; [ ] = another dose, or the depositor's remark. Calls come from the whole dose curve; as a rule, active = well fitted curve in the direction sought with a large enough effect; inconclusive = small, poorly fitted or top-dose-only effect, or another doubt; inactive = no such curve, though single readings can be large; an effect the other way counts as inactive or inconclusive. Potency is the fitted concentration of half-maximal effect.
SMILES,PLK1 PBD block,BAZ2B block,HP1b binding inh,VDR inhibitor,JMJD2A Tudor,G9a inh
Cc1ccc(C(=O)N(CC(=O)NC2CCCC2)Cc2cccs2)s1,-2%,10%,9%,-6%,-12%,-38%
CCN(C(=O)c1ccco1)c1nnc(-c2ccc(OC)cc2)s1,-12%,-3%,9%,9%,0%,?
N/C(Cc1cccc2ccccc12)=N\OC(=O)c1ccc(Br)o1,nt,-33%,nt,nt,nt,45µM*
CC1(C)C2CCC(C2)C1(C)NC(=O)CN1CCN(Cc2ccccc2)CC1 (stereo not drawn),-7%,28µM*,16µM*,10%,1.4µM*,5.6µM*
CCOc1ccccc1Nc1nc(-c2sc(NC(=O)c3ccccc3)nc2C)cs1,nt,?,nt,nt,nt,32µM*
O=C(NCc1ccccc1)c1nc(-c2ccc(Cl)cc2)n2c1CCCCC2,nt,13µM*,-5%,-4%,22µM*,14µM*
COC(=O)c1ccc(NC(=O)CN(CCc2ccccc2)S(=O)(=O)c2ccc(OC)cc2)cc1,nt,-6%,25%,-16%,-17%,-4%[59 µM]
O=C(O)C1C2C=CC(C2)C1C(=O)Nc1ccc(C(=O)N2CCCCC2)cc1 (stereo not drawn),-6%,11%,33%,-3%,7%,-45%[59 µM]
Cc1ccnc(NC(=O)CCS(=O)(=O)c2ccccc2)c1,-5%,-36%,-17%,0%,-16%,79µM*
O=C(O)c1cccc(N2C(=O)CSC2c2ccccc2)c1 (stereo not drawn),-6%,-1%,19%,27%,-6%,4%
Cc1cccc(OCc2nnc(SCC(=O)Nc3ccc(C)cc3C)o2)c1,nt,12%,14%,2%,?,16%[59 µM]
COc1ccc(NC(=O)CSc2nc3ccccc3c(=O)n2CCCN2CCCCC2)c(OC)c1,24µM*,-30%,0%,-6%,-12%[11.4 µM],-44%
CC1CN(CCOc2ccccc2C(C)C)CC(C)O1 (stereo not drawn),5%,?,?,-9%,22µM*,10µM*
Cc1ccc(S(=O)(=O)N2CCN(C(=O)CSc3ncn[nH]3)CC2)c(C)c1,-7%,9%,6%,-1%,-10%,?
CCCN(CC1CC1)S(=O)(=O)c1ccc(-n2cnnn2)c(OC)c1,-8%,11%,?,-9%,-12%,7%[12.7 µM]
Cc1cc(C)n2nc(CCc3nc4nc(C)cc(C)n4n3)nc2n1,nt,-5%,nt,nt,nt,-5%
COCCn1c(CCC(=O)O)ccc1-c1cccs1,-13%,-30%,17%,13%,-15%,50µM*
O=C(NCCc1c[nH]c2ccccc12)c1ccccc1,-8%,-19%,20%,-6%,-20%,-4%
O=C/C(=C\Nc1ccccn1)c1nc2ccccc2o1,-9%,79µM*,9%,-13%,40µM*,1%[59 µM]
O=C(N/N=C1\CCCc2c1[nH]c1ccc(Cl)cc21)c1ccncc1,8%,-10%,36%,13%,-15%,6%[59 µM]
C=CCOC(=O)N[C@H](c1ccccc1)C(C(C)=O)C(C)=O,nt,nt,nt,11%,nt,nt
CC(C)(C)C1CCc2c(sc(NC(=O)C3c4ccccc4Oc4ccccc43)c2C(N)=O)C1 (stereo not drawn),nt,-17%,26%,-11%,-30%,-16%[59 µM]
O=C(CCN1CCN(c2ccc(Cl)cc2)CC1)Nc1nccs1,-1%,0%,26%,7%,-9%,-37%[59 µM]
C=CCc1ccccc1OCC(O)CN1CCN(c2ccc(C)cc2)CC1 (stereo not drawn),-3%,28µM*,?,-10%,3.5µM*,13µM*
